This note sets out measurements from PubChem BioAssay AID1508600 (Functional Genomics Laboratory (NCATS/FGL), 2020).

In all, about 53,000 sequences went through this assay and about 3,700 (7%) were called active. Shown is part of a subset that was picked to be rich in actives. A number with no mark means an inactive call.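 How the source made its calls: active means gene knockdowns whose robust z-score for IL-1 alpha signal is at least 2 or at most -2, so actives lie on both sides; inactive means the rest.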

The nature of this assay: Components of the Cytosolic LPS Sensing Pathway: Gene Identification via Genome-wide siRNA Screen.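 Further: robust z of the log signal after scaling to non-targeting control siRNA wells of the plate.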 As to conditions: RAW264.7 macrophages, IL-1a HTRF, actives lie on both sides, screened at 100 nM (by protocol), cells primed 5 h with Pam3CSK4 first. In a few lines:
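Using IL-1a HTRF as read-out, the screen measured release from RAW264.7 cells after 48h siRNA knockdown (100 nM), 5 h Pam3CSK4 priming and 24 h cytosolic LipidA. Values were expressed relative to negative-control wells as robust z-scores.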
In general terms: Time-resolved FRET reads energy transfer from a long-lived donor to a nearby acceptor.
In the case of GCUCAGAUUUGCUUUAUGATT against Ube2r2, the z-score is 0.367.
On to CCCUUUACAUUACUCUAGCTT against Olfr715, for which the z-score was 0.141.
Under GCAUUUCAAUCGCACGUUUTT against Gal3st2 stands -0.893; under “GCAGCCUUGUUUCAGUUCUTT against Fam43a”, 0.765.
In the case of GCACUGCAUAUUCCGCACUTT against Nubp2 it was 1.4; in that of GGAGAGCUCUAUGGAUCGATT against Fgf16, 0.784.
In the case of GGCUCAAUAAUGUUUUCAATT against Smpd3, the z-score was 3.18 (active).
As for GGAUUCACCUGUUAUCUUUTT against Tapbpl, the z-score was 0.303.
Under GGACAGACAAAUACAAGAGTT against Tmco1 stands 0.428; under GGUAACUGUGGACUUAUCUTT against Olfr665, -2.17 (active); under GCAGUUGGGUUGGUAACUATT against Ash1l, 0.101.
Under GCCAAAGUGUGUGUUGAAGTT against Gng11 stands -0.296; under GGUAUUGGGCCAUUGGUUGTT against Mapkapk3, 0.705.
As to GCAUUGGUGUUUAGUUGGUTT against Gdf2, the z-score was 1.11.
Consider CCUGUCUGGACUUGUCUAATT against Ica1, for which the z-score was -2.05 (active).
As for GGAAAAAAGAGAGGUCAGATT against Meox1, the z-score is -1.02.
With GGCAGAUCUUCUUUGGAAATT against Ugt2b38, the z-score is 0.757.
In the case of GCGGCCACGGGACGGCGGUTT against Hmx2 it was -0.455.
Turning to GGAAGGAAGCAGAGAGUUATT against Ndel1, the z-score was 2.92 (active).
In the case of CGGCUGCAUUUCAACAAGGTT against Snrpc it was -1.92; in that of CCAGACACAUAGGACAAAATT against Slco3a1, -0.00454; in that of CCGUGGAUUGUGGAAUAAUTT against Xpnpep3, -1.39.
Under CCGAAAUCCUACAUAUAUGTT against B430209F14Rik stands -0.306.
For GGAGAGCUUGUUCAAGUGCTT against Zxdc, the z-score is -0.86.
For the sequence GGCUAAAACAAGUGAAUGGTT against Gli3, the z-score was -0.619.
Under GGAACCUCUCAAUUUUGCGTT against Pik3ip1 stands 0.659; under GGUUAAGAUUCCAGAGCCATT against Prune1, -0.297; under GGUGUUUUCUGUGUAACCATT against Tlx1, -0.843.
In the case of GGUGACAGGUCAGAAAGUCTT against Tor1aip2 it was -2.78 (active); in that of CGGCGUAUGAGGAUUGGUUTT against Atp8b1, -0.739.
As for GGCGCACAAAGCUGUUCUUTT against Zbtb43, the z-score is -0.87.
For GGCAUUGCUGACUACAAACTT against Tcn2, the z-score was 2.15 (active).
In the case of GCACAGUAACCUAAAAUACTT against Tanc2 it was -1.48.
As for GGAUUUACCUUACAAAAGUTT against Aff2, the z-score is 0.578.
GGUGAAGCUGAAGAAGUACTT against Chst12: the z-score is 0.975.
Under GGGUACAACUCUUUGAAGATT against Mnat1 stands 0.535.
With CCUGACAGACCGACAAGUGTT against Hoxc11, the z-score was -2 (active).
Turning to GGAUCUCUUAGGUAUCUUATT against Nlrp14, the z-score was 1.45.
On to CCUGGACAUAACCAAUGUATT against Glrp1, for which the z-score is 1.5.
Regarding GACUCAUUCUGCAAUGAAGTT against Ifna5, the z-score was 0.105.
GGAAUGAUGAAGAGUGUCCTT against Btla: the z-score is -0.0564.
For GCGAUACCAGGGACUACAUTT against Zfp692, the z-score is 1.75.
Take GGAGUUAAUUGCCCGCAACTT against Rab19: the z-score is 0.588.
In the case of GGUGCAGGCCAUGAUUUACTT against C1qtnf4, the z-score was 2.65 (active).
Under GCCUAAGCCCUUAAAGCGUTT against Lrrc41 stands 0.643; under CCAUGUACCAGAUUAAGUATT against Krt8, 1.16; under CGGAGCAUUGGGACAAUUUTT against Olfr690, 1.1.
Regarding GGAGGUAUGGCGGUGAUUATT against Krt77, the z-score is 0.718.
In the case of GGUGGACGUACUUUUUAACTT against Gata3, the z-score was 2.59 (active).
As to GGAUUUGCCUUAAAAAAUCTT against Dock4, the z-score was -0.0352.
Under CCCUCAAUGCUGGAAAACCTT against Nol4 stands -1.43.
On to GAUUAGCAUCCAUGAACACTT against Tcl1b2, for which the z-score is 2.16 (active).
In the case of CCCAGGCACUUGUUUACAGTT against Stim2 it was -0.454.
Under GUCAUCAAUCAAGUCUUGATT against Olfr1408 stands -0.0822.
For the sequence GCGAUAUGCAGAGAAGCGGTT against Prpf8, the z-score is -1.63.
With GGCUGGAUACUCAGUGCUATT against Abhd16b, the z-score is 6.41 (active).
For GGCGCAAAUACUUCUUCAUTT against Nrg1, the z-score is 0.533.
For the sequence GGUGCCAUUCAUCUUUCAATT against Tmprss3, the z-score is 1.85.
For CCAUCAAAGUCAUCGACGGTT against Birc6, the z-score was -0.427.
As for CGAAAUUGUGAUGAUGAACTT against Mast1, the z-score is -0.799.
On to GGUAUCCACUGUGCCAACCTT against Ush2a, for which the z-score is -0.343.
In the case of CGAUCUAGUCCGCCAUUACTT against Lck it was -1.3; in that of GCCAGAUCUGUUAACCGCCTT against Gzmk, 2.15 (active); in that of GCUAUUGGAGAUAUAAUGGTT against Ace, 1.58.
Take GCACUGGAAAAUUUCUAAUTT against Vmn2r7: the z-score was -0.0531.
For GCCUUUCCACCGAUGAAAUTT against Dpyd, the z-score is -0.473.
As to GGAAACCUGAUACUAACAATT against Afmid, the z-score is -1.88.
Regarding CGACUAAGGAUGAAAAGCATT against Apbb1ip, the z-score was -3.04 (active).
Turning to GGCUUUGUCUUGAAUGGCUTT against Adgre1, the z-score is -1.11.
As to GGAAGACAACUGAACAUUUTT against Ralgds, the z-score was 0.837.
In the case of GGAUGAGGUGAUUAAAGAATT against Cd9, the z-score was 2.38 (active).
Under GAUGCUAGUGAACCUCAUGTT against Olfr1020 stands -0.765; under GGAGUGGCUAUGUUUUCGATT against Hrg, 0.658; under GGAACACUCCAGUUUGAAUTT against Thsd1, 1.09.
As for GGCAACCAGAUAUUUGUUATT against Myef2, the z-score was 0.549.
As for GGUGCAUGUCUUCAUCCACTT against Rnase12, the z-score was 3.04 (active).
Consider GGCAGAUACUUCUCUGGAGTT against Sdc4, for which the z-score was -0.498.
As for GGAACUGUCCGAUCUUAGATT against Prrg4, the z-score was -1.88.
Turning to GGUGAAACGGGAUGUUAACTT against Ppargc1b, the z-score was -0.102.
In the case of GCCCUCAUCAGAAGAAACUTT against Cox7b2, the z-score is 0.864.
In the case of GGCAAAAGAAUCGUUCUCATT against Ppat, the z-score was -0.848.
GUACUUUCUUGAACCAGAGTT against Cacng7: the z-score is -0.486.
For GGCGGAUGAACAAAGUUGGTT against Polr1e, the z-score is 0.0863.
Turning to GGGCUCCUGAGCCUCUUAATT against Sprr1a, the z-score is 2.29 (active).
In the case of GGAAGACUUGUUCAACUGGTT against Grwd1 it was -0.88; in that of GGAAGAGGUUCAGAACAGATT against Spaca1, 1.19.
GGAUUAUCCUGGCUUGUUGTT against Rdh12: the z-score was -0.962.
As to GGAGAGGAAAAUUGUAUUUTT against Alox12, the z-score is -0.037.
For CGUAGAUCUGGAUUGCUUUTT against Poli, the z-score was 1.74.
For GCCCAGAAAUAUAAUCAAATT against Bub1, the z-score was 2.17 (active).
Turning to GCCUCAUCAAUCCACUGCATT against Mtss2, the z-score is -0.956.
For the sequence GGAUCACUUUUAGUUUUCUTT against C230013L11Rik, the z-score is -0.0242.
Regarding CCUGAUCCGAUCAUCAGGATT against Cytip, the z-score was 0.133.
Take GGAAGAACUUGACCCAGAGTT against Pex16: the z-score is 1.31.
Take GGAAAUACCCACCUUAUACTT against Efhc2: the z-score was 2.51 (active).
In the case of CCAUAUGAGAAGAUGACACTT against Pdcl2 it was -1.39.
Consider GGUUGUUAUGGUCUCAUAUTT against Lrrc40, for which the z-score is -0.62.
For the sequence GGAGAUUCAGAUCAAAGAGTT against Scyl1, the z-score was -0.182.
For GGAGUAUGAAUGCUAUGUCTT against Fsd2, the z-score is -3.24 (active).
For GGCAUUACAGUGUUUCUGCTT against Tgfbr1, the z-score is -0.288.
Under GGUAUUUCGAAACCUCCGUTT against H2-Q10 stands 2.01 (active); under GGCCUACAGGACAAAGUUUTT against Comt, 0.394.
Under UGAAUAAGGUGUGGUGCUCTT against Vmn1r148 stands 0.607; under GGUGAUCACUCUCUCUGAATT against Olfr187, -0.975.
Turning to GCCUAUUGGCCUGAUAUGUTT against Gpr141b, the z-score was 0.173.
GGCCGUGAUGCUAGAGAACTT against Zfp661: the z-score is 0.131.
On to GGCUUUUGGCUUCAACCCUTT against Slc39a14, for which the z-score is -2.24 (active).
Under GGGUGACAGGGCAUGAGAATT against Macroh2a3 stands 0.611.
